Measured values: publication PMC4552634, “A New Set of Chemical Starting Points with Plasmodium falciparum Transmission-Blocking Potential for Antimalarial Drug Discovery” (PLoS ONE, 2015)
Like-named read-outs stand apart in the source and are kept apart here. Screen size: about 13,000 compounds; about 3,200 (25%) showed an effect of 50% or more. The list shows a part of the results.

Tested on: P. falciparum stage V gametocytes
Set-up: BacTiter-Glo ATP luminescence viability of purified stage V gametocytes in 384-well plates, per cent inhibition versus DMSO
Conditions: 48 h, 5 µM, inhibitor

Compound	% Inhibition [%]	% Inhibition (% Inhibition) [%]
CO/C(=C/C=C/c1cc2cc(Cl)c(Cl)cc2[nH]1)C(=O)NC1CC(C)(C)N(C)C(C)(C)C1 [TCMDC-139097]	81.55	–
CC(=O)C1=NN(c2ccc(C)cc2)C(c2cccs2)N1c1ccccc1 (stereo not drawn) [TCMDC-125627]	-78.13	–
COc1ccc2nc3ccccc3c(NCCN3CCN(C)CC3)c2c1 [TCMDC-138017]	69.17	–
Cc1cccc(C)c1NC1=NC(=S)N(c2cccc(Cl)c2)C12CCC(C(C)(C)C)CC2 (stereo not drawn) [TCMDC-124101]	-11.15	–
CN1CCC(NCc2ccc(-c3cccc(S(=O)(=O)NCC4CCCO4)c3)cc2)CC1 (stereo not drawn) [TCMDC-132242]	58.26	–
CCCOc1ccc(C(=O)Nc2nonc2-c2ccc(OC)c(OC)c2)cc1 [TCMDC-125471]	84.04	–
CCN(CCCN1CCCCC1)c1cc(C)nc(Nc2ccc(C)cc2C(F)(F)F)n1 [TCMDC-132444]	-24.78	–
CCN(CC)CCCCNc1cc(-c2[nH]c(C(C)(C)C)nc2-c2ccc3cc(OC)ccc3c2)ccn1 [TCMDC-141246]	101.1	–
CCCCCCN1CCN(Cc2cccc(NC(=O)c3cc4ccccc4s3)c2)CC1 [TCMDC-134621]	-21.73	–
Cc1cc(C(=O)OCC(N)=O)c(C)n1-c1ccc(F)cc1 [TCMDC-123812]	-34.47	–
CC(C)Cc1csc(NC(=O)C=Cc2ccco2)c1C(=O)O [TCMDC-125660]	6.698	–
CC(C)C1C(O)=C(c2ccc3ccccc3c2)C(=O)N1Cc1cccc(F)c1 (stereo not drawn) [TCMDC-141811]	28.08	–
CCOc1cc(C(=O)N[C@@H](Cc2ccccc2)[C@H](O)CNC(C)(C)c2cccc(OC)c2)cc(N2CCCS2(=O)=O)c1 [TCMDC-134403]	22.2	–
CCS(=O)(=O)c1ccc(OC)c(Nc2nccc(-c3c(-c4cccc(NC(=O)c5c(F)cccc5F)c4)nn4ncccc34)n2)c1 [TCMDC-135682]	81.78	–
O=C(Nc1cccc(-c2ccc(CN3CCNCC3)cc2)c1)c1cccc(Cl)c1 [TCMDC-132640]	-31.19	–
COC(=O)c1sccc1NC(=S)NC1CCC(CN2CCC(c3c[nH]c4ccccc34)CC2)CC1 (stereo not drawn) [TCMDC-140184]	–	87.69
COc1ccc2nccc([C@@H](O)CN3CCC(NC(=O)/C=C/c4ccc5ccccc5n4)CC3)c2c1 [TCMDC-141104]	76.48	–
Cc1ccc(Nc2nc(N/N=C/c3ccccc3[N+](=O)[O-])nc(Nc3ccc([N+](=O)[O-])cc3)n2)cc1C [TCMDC-124207]	32.01	–
CCCCOc1c(CNCCCCCCNCc2ccc3ccccc3c2OCCCC)ccc2ccccc12 [TCMDC-137975]	107.4	–
COC(=O)c1cccc(CNCc2cccc(-c3csc(-c4nc5ccccc5[nH]4)c3)c2)c1 [TCMDC-132943]	-44.21	–
Cc1cc(N2Cc3ccccc3C2)nc(Nc2ccc(S(=O)(=O)N3CCOCC3)cc2)n1 [TCMDC-134229]	-25.67	–
CCOc1ccc(C(C)NC(=O)c2ccc(OC)c(Br)c2)cc1OCC (stereo not drawn) [TCMDC-124876]	88.58	–
CCc1cn2c3c(cc(C(=O)N[C@@H](Cc4ccccc4)[C@H](O)CNCc4ccccc4C)cc13)N(C)S(=O)(=O)CC2 [TCMDC-135922]	-22.32	–

Compound	% Inhibition [%]	% Inhibition (% Inhibition) [%]
S=C(Nc1cccc(Cl)c1)NC1CCN(c2ccnc3cc(Cl)ccc23)C1 (stereo not drawn) [TCMDC-133400]	41.6	–
O=c1ccc2ccc(F)c3c2n1CC3CN1CCC(NCc2cccc(-c3cccs3)c2)CC1 (stereo not drawn) [TCMDC-134415]	19.28	–
CCCCN(CCCC)CCNC(=O)c1cc(OC(F)(F)F)ccc1O [TCMDC-141130]	-10.84	–
COc1ccc(OC)c(C=CC(=O)NC2CCC(CN3CCC(c4c[nH]c5ccccc45)CC3)CC2)c1 (stereo not drawn) [TCMDC-139893]	103	–
O=C(/C=C/c1ccc(Cl)c(Cl)c1)NCCCCCCN1CCCN(C(=O)Nc2cc(Cl)cc(Cl)c2)CC1 [TCMDC-135936]	-15.47	–
COc1ccc2c(c1)ncn2-c1cc(OCc2ccncc2Br)c(C(N)=O)s1 [TCMDC-138876]	39.96	–
O=C(/C=C/c1ccc(Cl)c(Cl)c1)NCCCCCN1CCC(NC(=O)Nc2ccc3c(c2)OCO3)CC1 [TCMDC-135718]	-35.92	–
Fc1ccc2nc(-c3ccc(-c4ccc(CN5CCN(CCN6CCOCC6)CC5)cc4)s3)[nH]c2c1 [TCMDC-133935]	8.438	–
c1ccc2[nH]c(-c3ccc(-c4ccc(CNCCc5ccncc5)cc4)s3)nc2c1 [TCMDC-132843]	-16.65	–
NS(=O)(=O)c1cccc(-c2ccc3c(=O)[nH]cnc3c2)c1 [TCMDC-136756]	63.64	–
CCc1c[nH]c2c(N3CCCC3=O)cc(C(=O)N[C@@H](Cc3ccccc3)[C@H](O)CNC(C)(C)CCCC(C)C)cc12 [TCMDC-135025]	68.24	–
COc1ccc2[nH]cc(C3CCN(CCCCNC(=O)c4ccc(NC(=O)c5ccc(Cl)cc5)cc4)CC3)c2c1 [TCMDC-138328]	-10.4	–
COC(=O)c1sccc1NC(=S)NC1CCC(CN2CCC(c3c[nH]c4ccccc34)CC2)CC1 (stereo not drawn) [TCMDC-140202]	–	68.17
COc1ccc2nccc([C@@H](O)CN3CCC(NCc4cc5ccc(Cl)cc5[nH]4)CC3)c2c1 [TCMDC-140694]	96.18	–
Cc1ccc2[nH]c3c(NCCCN(C)C)ncnc3c2c1 [TCMDC-124580]	4.888	–
Clc1ccc(-c2ccc(C=NNc3nc(Nc4ccccc4)nc(Nc4ccccc4)n3)o2)cc1Cl [TCMDC-124152]	3.438	–
CCNc1cc(C(=O)N[C@@H](Cc2ccccc2)[C@H](O)CNC2(CC)CC2)cc(N2CCCCS2(=O)=O)c1 [TCMDC-135176]	3.927	–
CN(c1cc(NC(=O)c2ccc(F)cc2)ccn1)C1CCN(Cc2cccc(F)c2)CC1 [TCMDC-135019]	38.57	–
CCOc1ncccc1CN1CCC(N2CCc3cc(NC(=O)c4cc(C)on4)ccc32)C1 (stereo not drawn) [TCMDC-135086]	-27.43	–
CC(C)c1sc(N2CCN(C)CC2)nc1C(=O)NCCc1cccc(Cl)c1 [TCMDC-134297]	6.593	–
Brc1cc(Br)c2c(c1)C(NCCCNC1CCNc3c(Br)cc(Br)cc31)CCN2 (stereo not drawn) [TCMDC-140067]	-3.983	–
CC(=O)N(Cc1nc(-c2cc(Cl)c(Cl)s2)cs1)c1c(C)cccc1C [TCMDC-135640]	-42.77	–
CCCN1CCN(c2cc(NCC)c3c4c(onc24)-c2ccccc2C3=O)CC1 [TCMDC-123898]	-28.72	–

Compound	% Inhibition [%]	% Inhibition (% Inhibition) [%]
S=C(Nc1ccc2c(c1)OCCO2)NC1CCC(CN2CCC(c3c[nH]c4ccccc34)CC2)CC1 (stereo not drawn) [TCMDC-140187]	–	28.79
CCOC(=O)c1c(C)noc1Nc1cccc(C)c1C [TCMDC-131454]	-30.94	–
CCCCCOc1c(CCC)cc(Cc2cnc(N)nc2N)cc1CCC [TCMDC-137287]	-6.135	–
CCCNc1nc(NCc2c(C)cccc2C)nc(NC(C)(C)C)n1 [TCMDC-133383]	61.71	–
CC(=O)NCC(=O)NC1=NC(C)(C)N(OCc2ccc3ccccc3c2)C(N)=N1 [TCMDC-131579]	9.815	–
COc1ccc2nccc([C@@H](O)CN3CCC(NCc4cc5ccccc5s4)CC3)c2c1 [TCMDC-140684]	1.924	–
Cc1cccc2c3c([nH]c12)C1(CCN(Cc2ccccc2)CC1)NC(C(=O)NCc1ccccc1)C3 (stereo not drawn) [TCMDC-141244]	-26.21	–
CC(C)CCNC(=O)C1Cc2c([nH]c3cc(Br)ccc23)C2(CCN(Cc3ccccc3)CC2)N1 (stereo not drawn) [TCMDC-141258]	102.3	–
CCCC1(C)CSc2ccccc2C(c2ccccc2)N1 (stereo not drawn) [TCMDC-137314]	11.78	–
S=C(Nc1ccc2c(c1)OCCO2)NC1CCC(CN2CCC(c3c[nH]c4ccccc34)CC2)CC1 (stereo not drawn) [TCMDC-140205]	–	-9.163
Nc1nc(N)c2c(Oc3cccc4ccccc34)cccc2n1 [TCMDC-137739]	-7.537	–
COc1cc(Nc2nc(N)c3cc(OC)c(OC)cc3n2)cc(OC)c1.Cl [TCMDC-131884]	-87.65	–
Cc1cnccc1/C=C/c1cccc(OCCN2CCc3ccc(S(C)(=O)=O)cc3CC2)c1 [TCMDC-135875]	13.2	–
COc1ccc(CNCc2ccc(-c3ccc(-c4nc5cccc(C)c5[nH]4)s3)cc2)cc1.O=C(O)C(F)(F)F [TCMDC-132727]	15.75	–
COc1ccc(S(=O)(=O)NCCC2CCN(CCCCCNC(=O)C=Cc3ccc(Cl)c(Cl)c3)CC2)cc1 [TCMDC-139584]	28.62	–
O=C(NC1CCN(c2ccnc3cc(Cl)ccc23)C1)c1ccccc1F (stereo not drawn) [TCMDC-133660]	-3.046	–
Cc1ccccc1C1CCN(C2CCC(NC(=O)/C=C/c3cc(F)ccc3F)CC2)CC1 (stereo not drawn) [TCMDC-133510]	-90.23	–
Cc1cc2[nH]c(-c3ccc(C(=O)NCCCN4CCN(c5cccc(Cl)c5)CC4)cc3F)nc2cc1Cl [TCMDC-140029]	-4.793	–
O=C(Nc1ccc2c(c1)CCN2C1CCN(Cc2cccc(C(F)(F)F)c2)C1)c1ccco1 (stereo not drawn) [TCMDC-135065]	-42.49	–
COc1ccc2c(c1)CC1CN(CCCCNC(=O)c3ccc(NC(=O)c4cc(Cl)cc(Cl)c4)cc3)CCN1C2 (stereo not drawn) [TCMDC-138223]	-15.2	–
Cc1[nH]n(-c2cccc(C(F)(F)F)c2)c(=O)c1-c1ccc(Cl)cc1 [TCMDC-124050]	16.03	–
O=C(Nc1cccc(CN2CCN(C(=O)c3cccc(F)c3)CC2)c1)c1cccs1 [TCMDC-136330]	79.41	–
CC(=O)NC(c1cccs1)c1cc(Cl)c2cccnc2c1O (stereo not drawn) [TCMDC-125548]	90.83	–
